Data reported in PubChem BioAssay (EPA / NIEHS).
Several values for one entry are separate records, joined by “and”; a condition that tells them apart may be missing. Identical values can stand only once. Results filed as inconclusive are left out. More than one record can exist for a structure, and the calls need not agree. Activity calls are given as the source filed them. Rule for the calls, unless noted: active = hit-call score of the fitted dose curve at least 0.9, where 1 is the maximum; inconclusive = response in the unintended direction; inactive = score below 0.9.

Experiments:
[1] = molecular target: Retinoic acid receptor alpha (Homo sapiens) (UniProt P10276); assay: NVS_NR_hRARa_Agonist: NovaScreen (NVS) Nuclear Receptor Binding Assay for human Retinoic Acid Alpha Receptor Agonism (RAR) (AID 2283361)
How it was run: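 Cell-free TR-FRET binding readout with extracted receptor protein, read 2 hours after dosing; gain-of-signal fitted relative to DMSO. Screened in duplicate at 25 uM, actives then run in concentration-response.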

[2] = molecular target: Glucocorticoid receptor (Homo sapiens) (UniProt P04150); assay: NVS_NR_hGR: NovaScreen (NVS) Nuclear Receptor Binding Assay for human Glucocorticoid Receptor (GR) (AID 2283363);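 for AC50: activity is loss of specific radioligand binding signal relative to DMSO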
How it was run: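 Cell-free radioligand displacement assay on extracted human GR, read 16 h after dosing by filter-based scintillation counting. Screened in duplicate at 25 uM, then concentration series for actives; loss of signal versus DMSO baseline.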

[3] = molecular target: rat Androgen Receptor (AR), Ar (gene 24208) (UniProt P15207); assay: NVS_NR_rAR: NovaScreen (NVS) Nuclear Receptor Binding Assay for rat Androgen Receptor (AR) (AID 2283366)
How it was run: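 Cell-free radioligand binding on extracts of prostate from testosterone-pretreated rats, read by filter-based scintillation counting 18 h after dosing. Loss of bound signal fitted positively versus DMSO; primary screen in duplicate at 25 uM, actives followed up in concentration series.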

[4] = molecular target: Peroxisome proliferator-activated receptor gamma (Homo sapiens) (UniProt P37231); assay: NVS_NR_hPPARg: NovaScreen (NVS) Nuclear Receptor Binding Assay for human Peroxisome Proliferator-activated Receptor gamma (PPARg) (AID 2283370)
How it was run: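 Extracted receptor protein, cell-free; compound incubated 2 h then fluorescence polarization read. Baseline: DMSO. Actives from 25 uM duplicate screen re-run across concentrations.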

[5] = molecular target: mouse Estrogen Receptor alpha (Era), Esr1 (gene 13982) (UniProt P19785); assay: NVS_NR_mERa: NovaScreen (NVS) Nuclear Receptor Binding Assay for mouse Estrogen Receptor alpha (Era) (AID 2283378);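 note: hit means loss of bound radioligand signal relative to DMSO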
How it was run: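 Measurements come from scintillation counting after filtration, taken 18 hours after chemicals were added to a cell-free mouse Era preparation with radioligand. Screening was duplicate at 25 uM, with concurrent positive and negative controls and confirmatory concentration series for actives.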

[6] = molecular target: Agonist Androgen Response Element (ARE), AR (gene 367) (UniProt P10275); assay: OT_AR_ARELUC_AG_1440: Odyssey Thera (OT) 24-hour CHO-K1 Luciferase Assay for Agonist Androgen Response Element (ARE) (AID 2283379)
How it was run: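 CHO-K1 cells carrying an ARE-driven luciferase reporter were exposed to compounds for 24 h. Luminescence was then read after adding a D-luciferin/ATP mix, and activity was scored as a gain in signal over DMSO vehicle.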

[7] = molecular target: Estrogen receptor beta (Homo sapiens) (UniProt Q92731); assay: OT_ER_ERbERb_1440: Odyssey Thera (OT) 24-hour HEK293T Protein-Complementation Assay for Estrogen Receptor-beta/-beta Homodimer (AID 2283380);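 note: scored as signal increase over DMSO baseline for both agonists and antagonists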
How it was run: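 HEK293T cells stably expressing ER beta LBD (aa 310-547) homodimer fragment-complementation reporter, dosed 24 h. Cells formaldehyde-fixed, Draq5-stained; gain in nuclear (agonist) or nuclear plus cytoplasmic (antagonist) fluorescence versus DMSO read by laser scanning cytometry.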

[8] = molecular target: Estrogen receptor (Homo sapiens) (UniProt P03372); assay: OT_ERa_GFPERaERE_0480: Odyssey Thera (OT) 8-hour HeLa Transcription Induction Assay for Estrogen Receptor (AID 2283381; active = hit-call score of the fitted dose curve at least 0.9, where 1 is the maximum; inactive = score below 0.9)
How it was run: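 Cells (HeLa) receive compound; after 8 h, reporter fluorescence is imaged and quantified by high-content analysis. Gain-of-signal relative to DMSO gives the endpoint.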

[9] = molecular target: Estrogen receptor (Homo sapiens) (UniProt P03372); assay: OT_ERa_GFPERaERE_0120: Odyssey Thera (OT) 2-hour HeLa Transcription Induction Assay for Estrogen Receptor (AID 2283382)
How it was run: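 Measures ESR1 pathway reporter gain-of-signal in HeLa cells after a 2-hour treatment, detected as fluorescent protein induction by microscopy, DMSO as baseline.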

[10] = molecular target: human Thyroid Receptor Alpha (TRa), THRA (gene 7067) (UniProt P10827); assay: NVS_NR_hTRa_Antagonist: NovaScreen (NVS) Nuclear Receptor Binding Assay for human Thyroid Receptor Alpha Antagonism (TRa) (AID 2283362);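 note: activity is loss of signal relative to DMSO baseline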
How it was run: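 In this biochemical format, receptor protein is dosed with chemical and read after 1 hour via AlphaLISA. Decreases from the DMSO baseline indicate antagonist activity; screening used 25 uM in duplicate before concentration-response confirmation.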

[11] = molecular target: human Peroxisome Proliferator-activated Receptor alpha (PPARa), PPARA (gene 5465) (UniProt Q07869); assay: NVS_NR_hPPARa: NovaScreen (NVS) Nuclear Receptor Binding Assay for human Peroxisome Proliferator-activated Receptor alpha (PPARa) (AID 2283359);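 note: activity means loss of TR-FRET signal versus DMSO baseline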
How it was run: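 Cell-free TR-FRET binding assay with extracted PPARα protein, read 1 h after dosing. Primary screen in duplicate at 25 uM, with actives retested in concentration series. Loss of signal versus DMSO.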

[12] = molecular target: Nuclear receptor subfamily 1 group I member 2 (Homo sapiens) (UniProt O75469); assay: NVS_NR_hPXR: NovaScreen (NVS) Nuclear Receptor Binding Assay for human Pregnane X Receptor (PXR) (AID 2283365);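 note: a drop in FRET signal versus DMSO baseline means the compound binds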
How it was run: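 Read-out: TR-FRET, human PXR, 2 h post-dosing, cell-free. Loss of signal vs DMSO taken as binding activity; 25 uM primary, concentration series secondary.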

[13] = test system: guinea pig Dopamine Transporter (DAT), gene 100714898; assay: NVS_TR_gDAT: NovaScreen (NVS) Transporter Assay for guinea pig Dopamine Transporter (DAT) (AID 2283369);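 note: active compounds lower bound radioligand signal relative to DMSO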
How it was run: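 Primary pass: duplicate wells at 25 uM, threshold e.g. 30% inhibition. Follow-up: singleton concentration-response, highest 50 uM. Radioligand binding on guinea pig striatal membranes, 2 h, filtration scintillation detection.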

[14] = molecular target: human Adenosine Transporter (Adot), SLC29A1 (gene 2030) (UniProt Q99808); assay: NVS_TR_hAdoT: NovaScreen (NVS) Transporter Assay for human Adenosine Transporter (Adot) (AID 2283368)
How it was run: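 U937-derived membranes, cell-free radioligand binding, filter scintillation 1 h after dosing. 25 uM duplicate screen; hits (e.g. 30% inhibition) run in concentration-response up to 50 uM; loss of signal versus DMSO.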

[15] = molecular target: guinea pig Sigma Receptor, Non-selective Binding, SIGMAR1 (gene 100135589) (UniProt Q60492); assay: NVS_OR_gSIGMA_NonSelective: NovaScreen (NVS) Nuclear Receptor Binding Assay for guinea pig Sigma Receptor, Non-selective Binding (AID 2283367)
How it was run: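 Radioligand displacement on guinea pig brain membranes, read by filter-based scintillation counting 1 h after dosing. Loss of signal versus DMSO; initial duplicate single-point screen at 25 uM, actives followed in concentration series.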

[16] = test system: rat Norepinephrine Transporter (NET), gene 83511; assay: NVS_TR_rNET: NovaScreen (NVS) Transporter Assay for rat Norepinephrine Transporter (NET) (AID 2283373)
How it was run: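 Rat forebrain membranes; radioligand binding measured by filter-based scintillation counting 1 hour after dosing. Loss of specific binding versus DMSO baseline scored; primary screen in duplicate at 25 uM, actives followed up in concentration series.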

[17] = molecular target: human Dopamine Transporter (DAT), SLC6A3 (gene 6531) (UniProt Q01959); assay: NVS_TR_hDAT: NovaScreen (NVS) Transporter Assay for human Dopamine Transporter (DAT) (AID 2283374);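 note: activity means loss of bound radioligand signal relative to DMSO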
How it was run: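 Cell-free radioligand displacement binding at human DAT, 1 h after dosing, with filtration and scintillation counting. Primary screen in duplicate at 25 uM, actives then in concentration series. Loss of bound signal versus DMSO scored.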

[18] = molecular target: human Norepinephrine Transporter (NET), SLC6A2 (gene 6530) (UniProt P23975); assay: NVS_TR_hNET: NovaScreen (NVS) Transporter Assay for human Norepinephrine Transporter (NET) (AID 2283377);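 for AC50: displacement of radioligand from human NET seen as loss of scintillation signal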
How it was run: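 Cell-free radioligand binding using CHO-derived membrane protein expressing human NET, read by filter scintillation counting 1 h after dosing; loss of signal vs DMSO. Initial duplicate screen at 25 uM, actives retested in concentration series.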

[19] = molecular target: human Serotonin Transporter (SERT), SLC6A4 (gene 6532) (UniProt P31645); assay: NVS_TR_hSERT: NovaScreen (NVS) Transporter Assay for human Serotonin Transporter (SERT) (AID 2283372)
How it was run: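 Radioligand binding to native SERT in human platelet membranes, read by filter-based scintillation counting 1 h after dosing. Primary screen in duplicate at 25 uM; actives followed up in concentration series; loss of signal versus DMSO baseline.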

[20] = molecular target: rat Serotonin Transporter (SERT), Slc6a4 (gene 25553) (UniProt P31652); assay: NVS_TR_rSERT: NovaScreen (NVS) Transporter Assay for rat Serotonin Transporter (SERT) (AID 2283375)
How it was run: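 Using rat forebrain membrane SERT, test chemicals compete with a radioligand for 1 hour, and bound counts are taken by filter-based scintillation. Screening starts at 25 uM in duplicate, followed by concentration series for actives.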

Measured: AC50

Sequence of human Peroxisome Proliferator-activated Receptor alpha (PPARa), PPARA (gene 5465) (Q07869 whole entry, looked up): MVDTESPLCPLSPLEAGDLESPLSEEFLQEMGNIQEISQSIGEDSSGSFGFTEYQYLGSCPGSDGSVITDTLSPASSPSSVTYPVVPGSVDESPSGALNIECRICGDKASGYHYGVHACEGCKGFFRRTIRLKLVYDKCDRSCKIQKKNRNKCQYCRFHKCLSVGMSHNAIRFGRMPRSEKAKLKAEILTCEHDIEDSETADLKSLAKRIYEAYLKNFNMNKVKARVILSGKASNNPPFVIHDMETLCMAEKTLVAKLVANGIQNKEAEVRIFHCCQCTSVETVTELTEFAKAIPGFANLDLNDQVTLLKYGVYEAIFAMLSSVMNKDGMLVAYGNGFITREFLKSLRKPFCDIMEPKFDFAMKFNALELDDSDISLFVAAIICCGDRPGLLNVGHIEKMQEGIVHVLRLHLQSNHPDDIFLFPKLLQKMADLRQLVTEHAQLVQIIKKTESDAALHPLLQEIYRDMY
Sequence of Glucocorticoid receptor (Homo sapiens) (P04150 whole entry, looked up): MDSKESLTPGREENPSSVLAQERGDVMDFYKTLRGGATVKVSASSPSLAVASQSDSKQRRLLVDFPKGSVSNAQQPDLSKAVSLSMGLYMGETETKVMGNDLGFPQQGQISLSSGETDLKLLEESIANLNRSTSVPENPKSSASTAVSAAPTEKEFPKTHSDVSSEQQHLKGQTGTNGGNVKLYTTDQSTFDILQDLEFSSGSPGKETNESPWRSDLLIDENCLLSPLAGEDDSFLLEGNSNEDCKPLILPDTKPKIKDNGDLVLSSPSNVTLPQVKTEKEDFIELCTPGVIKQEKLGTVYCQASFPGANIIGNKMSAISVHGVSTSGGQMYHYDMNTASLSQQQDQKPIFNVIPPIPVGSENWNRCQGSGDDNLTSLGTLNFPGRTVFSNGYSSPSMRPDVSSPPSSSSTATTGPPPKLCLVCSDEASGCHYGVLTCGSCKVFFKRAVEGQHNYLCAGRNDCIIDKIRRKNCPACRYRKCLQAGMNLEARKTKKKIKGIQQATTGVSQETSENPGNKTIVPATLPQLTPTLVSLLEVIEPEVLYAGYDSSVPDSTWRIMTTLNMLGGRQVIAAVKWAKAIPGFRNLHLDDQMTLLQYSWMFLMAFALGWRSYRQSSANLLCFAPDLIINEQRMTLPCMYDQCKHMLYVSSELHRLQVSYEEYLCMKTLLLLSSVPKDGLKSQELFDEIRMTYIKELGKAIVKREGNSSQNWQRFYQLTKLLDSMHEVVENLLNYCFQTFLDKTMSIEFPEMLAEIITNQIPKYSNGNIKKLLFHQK
Sequence of Nuclear receptor subfamily 1 group I member 2 (Homo sapiens) (O75469 whole entry, looked up): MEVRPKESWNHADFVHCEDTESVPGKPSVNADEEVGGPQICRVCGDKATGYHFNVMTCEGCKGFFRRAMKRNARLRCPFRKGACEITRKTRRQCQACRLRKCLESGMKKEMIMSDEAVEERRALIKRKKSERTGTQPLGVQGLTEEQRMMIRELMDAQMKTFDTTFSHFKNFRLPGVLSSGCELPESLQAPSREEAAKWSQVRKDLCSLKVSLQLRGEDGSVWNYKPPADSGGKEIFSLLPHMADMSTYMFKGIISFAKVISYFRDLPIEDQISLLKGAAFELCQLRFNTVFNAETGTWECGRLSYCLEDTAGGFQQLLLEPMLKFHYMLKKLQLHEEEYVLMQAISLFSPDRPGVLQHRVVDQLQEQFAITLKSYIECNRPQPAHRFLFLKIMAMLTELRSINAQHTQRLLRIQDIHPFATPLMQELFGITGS
Sequence of mouse Estrogen Receptor alpha (Era), Esr1 (gene 13982) (P19785 whole entry, looked up): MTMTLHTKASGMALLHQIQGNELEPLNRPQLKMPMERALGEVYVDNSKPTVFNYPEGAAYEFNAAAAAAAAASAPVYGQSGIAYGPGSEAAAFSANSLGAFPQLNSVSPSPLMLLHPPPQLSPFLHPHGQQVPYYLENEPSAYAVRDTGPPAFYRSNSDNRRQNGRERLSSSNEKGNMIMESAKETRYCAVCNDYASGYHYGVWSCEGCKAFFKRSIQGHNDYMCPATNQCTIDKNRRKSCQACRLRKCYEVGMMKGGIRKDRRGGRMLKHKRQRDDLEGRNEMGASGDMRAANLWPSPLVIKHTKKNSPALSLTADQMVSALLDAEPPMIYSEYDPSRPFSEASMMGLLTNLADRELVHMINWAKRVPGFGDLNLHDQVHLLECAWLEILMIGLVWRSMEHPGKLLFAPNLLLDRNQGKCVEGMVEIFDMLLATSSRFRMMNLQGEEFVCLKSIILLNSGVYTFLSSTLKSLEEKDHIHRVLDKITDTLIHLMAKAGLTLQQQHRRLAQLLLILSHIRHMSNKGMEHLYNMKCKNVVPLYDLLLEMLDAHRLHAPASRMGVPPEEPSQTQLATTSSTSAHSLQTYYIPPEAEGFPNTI
Sequence of rat Androgen Receptor (AR), Ar (gene 24208) (P15207 whole entry, looked up): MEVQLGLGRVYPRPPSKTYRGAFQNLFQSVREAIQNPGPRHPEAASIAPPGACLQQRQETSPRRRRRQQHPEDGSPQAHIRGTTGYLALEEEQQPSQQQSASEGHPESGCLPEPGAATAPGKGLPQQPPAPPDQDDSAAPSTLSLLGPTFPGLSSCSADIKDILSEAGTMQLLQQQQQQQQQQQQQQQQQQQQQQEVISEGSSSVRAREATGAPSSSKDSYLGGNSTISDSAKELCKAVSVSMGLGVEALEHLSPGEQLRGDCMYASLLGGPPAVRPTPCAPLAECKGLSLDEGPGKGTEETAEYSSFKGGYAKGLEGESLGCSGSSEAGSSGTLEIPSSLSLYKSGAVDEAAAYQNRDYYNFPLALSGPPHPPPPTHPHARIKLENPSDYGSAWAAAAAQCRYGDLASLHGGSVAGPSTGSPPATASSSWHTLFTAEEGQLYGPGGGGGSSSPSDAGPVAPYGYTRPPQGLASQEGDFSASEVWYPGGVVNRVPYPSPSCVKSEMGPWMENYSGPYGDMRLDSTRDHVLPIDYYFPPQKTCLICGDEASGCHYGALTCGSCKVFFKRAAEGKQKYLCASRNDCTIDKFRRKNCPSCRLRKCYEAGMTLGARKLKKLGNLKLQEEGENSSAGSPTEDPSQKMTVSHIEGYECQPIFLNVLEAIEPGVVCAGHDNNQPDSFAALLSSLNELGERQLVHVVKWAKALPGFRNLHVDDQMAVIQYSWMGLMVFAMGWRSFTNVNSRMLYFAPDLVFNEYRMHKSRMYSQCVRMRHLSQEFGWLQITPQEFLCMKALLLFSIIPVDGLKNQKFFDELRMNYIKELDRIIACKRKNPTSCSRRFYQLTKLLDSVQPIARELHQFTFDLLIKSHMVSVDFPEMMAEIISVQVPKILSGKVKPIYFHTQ
Sequence of Agonist Androgen Response Element (ARE), AR (gene 367) (P10275 whole entry, looked up): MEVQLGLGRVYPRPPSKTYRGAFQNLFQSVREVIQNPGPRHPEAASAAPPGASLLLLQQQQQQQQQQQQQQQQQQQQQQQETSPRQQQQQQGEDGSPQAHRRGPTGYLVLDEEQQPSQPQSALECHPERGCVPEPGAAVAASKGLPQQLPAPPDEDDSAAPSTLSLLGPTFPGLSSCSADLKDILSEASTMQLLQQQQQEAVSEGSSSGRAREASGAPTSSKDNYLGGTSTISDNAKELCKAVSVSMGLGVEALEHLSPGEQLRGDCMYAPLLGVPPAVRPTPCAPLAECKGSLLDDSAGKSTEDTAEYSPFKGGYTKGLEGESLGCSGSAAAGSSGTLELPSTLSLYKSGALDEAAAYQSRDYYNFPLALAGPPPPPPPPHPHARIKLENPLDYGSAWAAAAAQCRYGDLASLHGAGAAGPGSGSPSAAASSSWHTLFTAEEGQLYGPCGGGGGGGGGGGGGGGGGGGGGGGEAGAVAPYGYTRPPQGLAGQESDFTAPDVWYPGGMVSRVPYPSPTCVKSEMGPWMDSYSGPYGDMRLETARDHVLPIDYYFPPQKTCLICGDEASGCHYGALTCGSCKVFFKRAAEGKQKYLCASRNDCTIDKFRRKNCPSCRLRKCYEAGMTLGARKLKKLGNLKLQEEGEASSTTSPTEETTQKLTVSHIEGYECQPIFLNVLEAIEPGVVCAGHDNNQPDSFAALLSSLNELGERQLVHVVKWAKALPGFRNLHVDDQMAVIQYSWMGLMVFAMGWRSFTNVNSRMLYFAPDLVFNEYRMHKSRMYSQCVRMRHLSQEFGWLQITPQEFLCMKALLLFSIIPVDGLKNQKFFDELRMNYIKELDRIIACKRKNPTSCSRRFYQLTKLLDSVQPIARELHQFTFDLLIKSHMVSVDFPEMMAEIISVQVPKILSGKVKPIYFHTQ
Sequence of Estrogen receptor (Homo sapiens) (P03372 whole entry, looked up): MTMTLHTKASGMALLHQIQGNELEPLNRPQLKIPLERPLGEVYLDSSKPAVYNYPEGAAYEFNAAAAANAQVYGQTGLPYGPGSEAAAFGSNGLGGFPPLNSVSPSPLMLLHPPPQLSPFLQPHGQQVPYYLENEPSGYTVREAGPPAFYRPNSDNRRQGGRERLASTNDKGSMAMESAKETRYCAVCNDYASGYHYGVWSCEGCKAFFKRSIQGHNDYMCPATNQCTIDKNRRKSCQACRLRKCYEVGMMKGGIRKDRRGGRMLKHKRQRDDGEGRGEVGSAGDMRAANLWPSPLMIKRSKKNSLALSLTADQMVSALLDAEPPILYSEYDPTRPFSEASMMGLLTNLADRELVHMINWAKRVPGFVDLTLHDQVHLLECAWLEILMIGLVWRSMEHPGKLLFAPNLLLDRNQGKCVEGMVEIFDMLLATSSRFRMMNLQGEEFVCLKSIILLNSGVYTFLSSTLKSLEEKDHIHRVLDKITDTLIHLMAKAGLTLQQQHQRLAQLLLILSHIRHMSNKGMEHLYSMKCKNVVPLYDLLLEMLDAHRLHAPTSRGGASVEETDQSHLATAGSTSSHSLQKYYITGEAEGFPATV
Sequence of guinea pig Sigma Receptor, Non-selective Binding, SIGMAR1 (gene 100135589) (Q60492 whole entry, looked up): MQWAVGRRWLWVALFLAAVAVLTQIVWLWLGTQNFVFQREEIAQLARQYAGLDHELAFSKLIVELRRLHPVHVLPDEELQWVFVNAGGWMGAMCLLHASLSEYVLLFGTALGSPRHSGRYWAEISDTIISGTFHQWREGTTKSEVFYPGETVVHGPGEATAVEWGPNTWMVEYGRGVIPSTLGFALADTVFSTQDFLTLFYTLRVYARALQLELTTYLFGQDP

O=C(c1ccc(O)cc1O)c1ccc(O)cc1O
active: [1] 25 µM and 33.4 µM | [2] 9.33 µM and 8.91 µM and 10.9 µM | [3] 7.84 µM [middle of 4 runs] | [4] 40.4 µM | [5] 470 nM and 647 nM and 1.69 µM | [6] 722 nM and 29.3 µM | [7] 2.09 µM and 2.02 µM and 2.21 µM | [8] 2.11 µM and 2.15 µM and 2.89 µM | [9] 2.24 µM and 2.25 µM and 2.67 µM
inactive: [1] | [4] | [5] | [6]

CCCN(CCC)C(=O)SCC
active: [2] 7.09 µM
inactive: [10] | [3] | [4] | [6] | [7] | [8] | [9]

O=C(c1ccccc1)C1CCCCC1
active: [3] 6.52 µM | [6] 527 nM
inactive: [11] | [12] | [3] | [13] | [4] | [5] | [6] | [8] | [9]

C#C[C@]1(O)CC[C@H]2[C@@H]3CCC4=CC(=O)CC[C@@H]4[C@H]3CC[C@@]21CC
active: [8] 15.1 µM and 8.91 µM | [9] 12.1 µM and 46.1 µM and 5.67 µM
inactive: [12] | [4] | [5] | [8] | [9]

CCC(O)=C1C(=O)CC(C(=O)O)CC1=O (stereo unspecified)
inactive: [14]

S=C([S-])NCCNC(=S)[S-].[Mn+2]
active: [2] 10.1 µM
inactive: [15] | [7]

N[C@@H](Cc1cc(I)c(Oc2ccc(O)c(I)c2)c(I)c1)C(=O)O
inactive: [11] | [12] | [4] | [5] | [8] | [9]
active: [11] 27.3 µM and 20 µM | [4] 32.3 µM | [5] 1.65 µM and 20 µM and 4.66 µM

CC(C)(c1ccc(O)cc1)c1ccc(O)cc1
active: [11] 105 nM | [12] 8.08 µM and 10.9 µM | [3] 16.1 µM [middle of 4 runs] | [15] 8.43 µM | [13] 8.77 µM and 25.4 µM and 11.6 µM | [17] 8.34 µM [middle of 4 runs] | [18] 14.5 µM [middle of 4 runs]
inactive: [12] | [15] | [4] | [16] | [5] | [6]

S=C(S)NCCNC(=S)S.[Mn+2].[S-]C([S-])=NCCN=C([S-])[S-].[Zn+2]
inactive: [11] | [15] | [14] | [4] | [18] | [7]
active: [11] 12500 nM | [10] 7.34 µM | [12] 5.33 µM and 1.52 µM | [18] 269 nM

CC(C)CCCCCCc1ccc(O)cc1
active: [2] 7.09 µM and 16.2 µM and 15.9 µM | [17] 8.36 µM | [5] 3.14 µM and 7.57 nM and 7.26 µM | [7] 1.2 µM and 1.06 µM and 1.25 µM | [8] 147 nM and 116 nM and 263 nM | [9] 273 nM and 120 nM and 248 nM
inactive: [11] | [4] | [5]

CC1(C)C(C=C(Cl)Cl)C1C(=O)OCc1cccc(Oc2ccccc2)c1 (stereo unspecified)
inactive: [2] | [3] | [6] | [8] | [9]

COC(=O)CSc1cc(N=c2sc(=O)n3n2CCCC3)c(F)cc1Cl
inactive: [3] | [6] | [7]

OB(O)O
inactive: [14]

COc1c(Cl)ccc(Cl)c1C(=O)O
inactive: [19] | [20]

O=C(O)c1ccccc1
inactive: [5]
